The results in this text go back to PubChem BioAssay.

Assay [1] is described as follows: compounds binding Alexa647 anti-His antibody – biochemical, small-molecule microarray, 635 nm fluorescence, artefact control for SMM control protein annotation, primary screen (AID 1128).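 Also: score merges feature fluorescence with signal-to-noise for each printed compound spot.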 The settings on record: higher = more signal.
In assay [2] the test system is Human papillomavirus type 1a E7 protein (residues 1-88). Kind of assay: HPV1a E7 small-molecule binders, primary screen, biochemical, small-molecule microarray, residues 1-88, 635 nm (AID 1129). As to conditions: small-molecule microarray binding, fluorescence 635 nm; higher = more signal.
In assay [3] the target is Focal adhesion kinase 1 (Homo sapiens) (UniProt Q05397). Kind of assay: PTK2 protein binding on printed compound slides – biochemical, small-molecule microarray, 635/667 nm fluorescence, BSA, DTT, primary screen (AID 1130).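 Also: composite of spot emission at 667 nm and signal to noise over triplicate slides.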 As to conditions: 635 nm fluorescence, higher = more signal.
The subject of assay [4] is Fibrinogen (Alexa647-labelled). Kind of assay: Alexa647-fibrinogen binding to printed small molecules – biochemical, small-molecule microarray, 635/667 nm fluorescence, artefact control for SMM control-protein annotation, profiling panel (AID 1131).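 Also: z-score merges 667 nm fluorescence with per-spot signal-to-noise over triplicate slides.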 The settings on record: fibrinogen-A647 binding fluorescence, higher = more signal.
The target of assay [5] is Follistatin (Homo sapiens) (UniProt P19883). Kind of assay: FST protein binding to printed compounds – biochemical, small-molecule microarray, 635/667 nm fluorescence, primary screen (AID 1132). The settings on record: 635 nm fluorescence, higher = more signal.
In assay [6] the target is Fibroblast growth factor 2 (Homo sapiens) (UniProt P09038). Kind of assay: basic fibroblast growth factor binding to printed compounds – biochemical, small-molecule microarray, 635/667 nm fluorescence, primary screen (AID 1133). The settings on record: FGF2, fluorescence 635/667, higher = more signal.
The nature of assay [7]: JC-1 mitochondrial potential readout, lung cancer cells – cell-based, A549, JC-1 fluorescence, basal, 24 h, 100 nL, profiling panel (AID 1138).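 Also: A549 lung adenocarcinoma cells under basal conditions with no added stimulus; test concentration not given here.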 As to conditions: higher = more signal.
For the next assay, the system named is Lefty1. Kind of assay: Lefty1 protein binding to printed compounds – biochemical, small-molecule microarray, 635/667 nm fluorescence, primary screen (AID 1139). As to conditions: fluorescence 635/667, higher = more signal.
For assay [8], the system named is wheat germ agglutinin (Triticum aestivum), Alexa647-labelled. The experiment in a line: Alexa647-WGA lectin binding to printed small molecules – biochemical, small-molecule microarray, 635/667 nm fluorescence, artefact control for SMM control-protein annotation, profiling panel (AID 1140).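 Also: score merges 667 nm feature emission with signal to noise over triplicate slides.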 The settings on record: WGA-A647 binding, 635 nm fluorescence, higher = more signal.

Assay [9] has as its target Luciferin 4-monooxygenase (Photinus pyralis) (UniProt P08659). The experiment in a line: inhibition of purified Photinus pyralis luciferase – biochemical, luminescence, purified enzyme, 2006 set, primary screen (AID 1141).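 Also: cell-free assay with purified firefly luciferase at 100 ng per well in PBS; test concentration not given here.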 As to conditions: purified firefly luciferase, SteadyGlo luminescence, 30 min; higher = more signal, called active from +8 up or from −8 down.
The test system of assay [10] is Wnt5a (protein binding on small-molecule microarray). The experiment in a line: small molecules binding Wnt5a protein – biophysical, small-molecule microarray, 635/667 nm fluorescence, primary screen (AID 1142).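 Also: fluorescence read at 667 nm with signal to noise per printed feature.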 The settings on record: 635 nm fluorescence, higher = more signal.
A short description of assay [11]: ATP-based viability of Huh7 replicon cells – cell-based, CellTiter-Glo luminescence, basal, 48 h, cytotoxicity control for HCV replication inhibitor project, primary screen (AID 1143).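 Also: Huh7 hepatoma cells carrying a hepatitis C replication reporter with no stimulus; test concentration not given here.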 The settings on record: higher = more signal, called active from +8 up or from −8 down. A general note: A replicon is a self-replicating genome or part of one, used to study replication in cells.

Assay [12] can be described thus: Pseudomonas biofilm growth suppression – PAO1 strain, BacTiter-Glo luminescence, LB-PBS, primary screen (AID 1144). The settings on record: P. aeruginosa PAO1 biofilm, 12 h, higher = more signal.
Assay [13] can be described thus: basal CRE-LacZ reporter activity in PC12 – cell-based, unstimulated, primary screen (AID 1145). As to conditions: no forskolin, luminescence, 4.5 h, higher = more signal, called active from +8 up or from −8 down.
Assay [14] is described as follows: forskolin-driven CRE-LacZ activity in PC12 – cell-based, CRE-LacZ reporter, forskolin-stimulated, primary screen (AID 1146).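 Also: PC12 cells with 6xCRE LacZ reporter stimulated by forskolin 10 µM; beta-galactosidase reporter signal reflecting CREB driven transcription.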 As to conditions: luminescence, 4.5 h, higher = more signal, called active from +8 up or from −8 down.
The target in assay [15] is Streptavidin (Streptomyces avidinii) (UniProt P22629). Kind of assay: compounds binding control protein streptavidin – biophysical, small-molecule microarray, 635/667 nm fluorescence, artefact control for SMM compound annotation, primary screen (AID 1147).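 Also: signal reflects streptavidin binding to arrayed compounds as a control protein.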 As to conditions: higher = more signal.
Assay [16] can be described thus: probe aInhba binding on compound microarray – biochemical, small-molecule microarray, 635/667 nm fluorescence, primary screen (AID 1148).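 Also: score merges 667nm spot fluorescence with signal-to-noise for antibody binding to printed compounds.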 The settings on record: higher = more signal.
In assay [17] the target is Torsin-1A (Homo sapiens) (UniProt O14656). The experiment in a line: TOR1A wild-type binding on microarray – cell lysate, small-molecule microarray, lysate, 635/667 nm, primary screen (AID 1149). As to conditions: COS7 hTOR1A-WT lysate, 635 nm fluorescence, higher = more signal.
The target is the same in assay [18]. The experiment in a line: torsin A mutant lysate binding on microarrays – cell lysate, small-molecule microarray, COS7 lysate, 635/667 nm fluorescence, primary screen (AID 1150).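 Also: score pools 667 nm emission and signal to noise measuring lysate protein binding.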 The settings on record: COS7 hTOR1A mutant lysate, 635 nm fluorescence, higher = more signal.
For assay [19], the system named is Sonic hedgehog protein (Shh). The experiment in a line: Sonic hedgehog microarray binding compounds – biochemical, small-molecule microarray, 635/667 nm fluorescence, primary screen (AID 1151).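 Also: Shh protein binding to compounds spotted on small-molecule microarray slides; score combines spot fluorescence intensity with signal-to-noise across triplicate slides.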 The settings on record: 635 nm fluorescence, higher = more signal.

Structures are written as SMILES. Activity calls are given as the source filed them. Unless noted, no rule for the calls is given here.

Chain of Luciferin 4-monooxygenase (Photinus pyralis) (P08659 whole entry, looked up): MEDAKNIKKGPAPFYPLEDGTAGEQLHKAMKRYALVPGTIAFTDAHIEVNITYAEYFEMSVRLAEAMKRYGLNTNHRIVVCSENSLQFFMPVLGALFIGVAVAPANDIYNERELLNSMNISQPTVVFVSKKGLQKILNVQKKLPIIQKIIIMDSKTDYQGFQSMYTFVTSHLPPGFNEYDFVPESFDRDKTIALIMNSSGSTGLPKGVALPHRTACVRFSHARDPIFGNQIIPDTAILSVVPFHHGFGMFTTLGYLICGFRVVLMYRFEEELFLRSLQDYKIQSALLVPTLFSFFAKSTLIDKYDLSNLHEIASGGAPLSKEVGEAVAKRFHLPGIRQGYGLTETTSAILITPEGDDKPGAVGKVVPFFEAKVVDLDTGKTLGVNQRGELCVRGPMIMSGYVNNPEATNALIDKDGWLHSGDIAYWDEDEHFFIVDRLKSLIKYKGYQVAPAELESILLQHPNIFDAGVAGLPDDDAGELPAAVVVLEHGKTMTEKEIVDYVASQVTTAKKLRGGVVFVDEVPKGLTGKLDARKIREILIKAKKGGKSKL
Chain of Follistatin (Homo sapiens) (P19883 whole entry, looked up): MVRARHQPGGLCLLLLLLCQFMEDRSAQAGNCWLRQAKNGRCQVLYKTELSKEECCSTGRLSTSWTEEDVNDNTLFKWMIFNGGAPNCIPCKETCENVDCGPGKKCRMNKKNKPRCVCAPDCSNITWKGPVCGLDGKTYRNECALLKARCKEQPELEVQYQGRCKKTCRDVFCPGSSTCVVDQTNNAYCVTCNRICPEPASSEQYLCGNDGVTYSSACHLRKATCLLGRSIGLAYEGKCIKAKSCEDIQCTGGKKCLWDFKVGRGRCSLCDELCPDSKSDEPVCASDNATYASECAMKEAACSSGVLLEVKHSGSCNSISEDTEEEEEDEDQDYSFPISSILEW
Chain of Torsin-1A (Homo sapiens) (O14656 whole entry, looked up): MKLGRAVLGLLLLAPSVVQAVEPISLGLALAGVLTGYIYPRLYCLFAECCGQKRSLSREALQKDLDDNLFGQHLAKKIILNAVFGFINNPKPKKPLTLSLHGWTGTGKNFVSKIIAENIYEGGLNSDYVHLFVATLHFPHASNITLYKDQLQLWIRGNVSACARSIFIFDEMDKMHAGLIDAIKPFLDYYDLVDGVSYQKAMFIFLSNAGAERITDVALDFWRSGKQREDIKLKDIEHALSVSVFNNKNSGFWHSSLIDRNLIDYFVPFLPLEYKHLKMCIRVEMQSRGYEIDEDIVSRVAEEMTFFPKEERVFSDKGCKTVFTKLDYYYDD
Chain of Focal adhesion kinase 1 (Homo sapiens) (Q05397 whole entry, looked up): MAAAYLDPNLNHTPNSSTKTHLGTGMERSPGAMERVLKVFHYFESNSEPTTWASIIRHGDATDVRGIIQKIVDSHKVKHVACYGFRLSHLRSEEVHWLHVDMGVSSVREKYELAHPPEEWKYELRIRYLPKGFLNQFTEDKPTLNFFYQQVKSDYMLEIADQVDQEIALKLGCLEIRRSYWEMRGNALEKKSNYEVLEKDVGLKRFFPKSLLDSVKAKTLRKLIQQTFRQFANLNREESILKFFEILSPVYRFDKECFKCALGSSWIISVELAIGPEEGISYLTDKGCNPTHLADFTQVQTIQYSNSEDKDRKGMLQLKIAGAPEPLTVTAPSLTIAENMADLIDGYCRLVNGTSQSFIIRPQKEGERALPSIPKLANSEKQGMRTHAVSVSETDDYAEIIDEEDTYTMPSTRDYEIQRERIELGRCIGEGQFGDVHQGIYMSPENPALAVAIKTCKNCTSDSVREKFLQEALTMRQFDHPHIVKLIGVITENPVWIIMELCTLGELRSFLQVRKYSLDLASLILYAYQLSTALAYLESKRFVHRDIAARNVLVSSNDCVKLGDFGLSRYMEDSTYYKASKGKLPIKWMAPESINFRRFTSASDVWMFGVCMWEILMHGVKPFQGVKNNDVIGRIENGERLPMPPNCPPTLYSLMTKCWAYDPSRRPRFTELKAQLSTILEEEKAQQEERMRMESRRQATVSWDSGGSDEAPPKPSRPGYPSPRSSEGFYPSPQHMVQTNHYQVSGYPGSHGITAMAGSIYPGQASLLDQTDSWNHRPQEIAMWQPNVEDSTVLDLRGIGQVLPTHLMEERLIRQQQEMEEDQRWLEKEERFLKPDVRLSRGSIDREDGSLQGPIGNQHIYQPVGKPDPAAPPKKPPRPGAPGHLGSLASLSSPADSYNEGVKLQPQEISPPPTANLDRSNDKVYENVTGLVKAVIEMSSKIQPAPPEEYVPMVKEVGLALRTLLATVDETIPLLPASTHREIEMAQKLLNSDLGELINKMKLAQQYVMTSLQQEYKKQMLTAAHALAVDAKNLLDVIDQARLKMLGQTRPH
Chain of Fibroblast growth factor 2 (Homo sapiens) (P09038 whole entry, looked up): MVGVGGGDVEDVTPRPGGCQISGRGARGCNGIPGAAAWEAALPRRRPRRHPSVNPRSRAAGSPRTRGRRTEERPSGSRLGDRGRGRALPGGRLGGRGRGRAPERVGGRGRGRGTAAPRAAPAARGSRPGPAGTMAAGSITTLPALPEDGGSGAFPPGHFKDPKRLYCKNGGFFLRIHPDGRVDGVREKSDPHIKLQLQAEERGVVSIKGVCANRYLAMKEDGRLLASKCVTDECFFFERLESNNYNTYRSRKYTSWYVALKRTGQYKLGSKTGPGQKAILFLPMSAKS
Chain of Streptavidin (Streptomyces avidinii) (P22629 whole entry, looked up): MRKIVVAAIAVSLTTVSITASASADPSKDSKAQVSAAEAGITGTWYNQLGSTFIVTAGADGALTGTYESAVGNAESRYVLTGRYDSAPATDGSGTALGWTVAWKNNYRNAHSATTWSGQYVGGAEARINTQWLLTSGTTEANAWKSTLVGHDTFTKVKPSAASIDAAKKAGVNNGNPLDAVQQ

Turning to `C[C@H](c1ccccc1)N1C(=O)[C@H]2[C@@H]3C(=CC[C@H]2C1=O)C(=O)[C@H]1O[C@H]1[C@H]3O`, the composite z-score in assay [1] worked out at 1.36; in assay [2], 0.336; in assay [3], 0.204; in [4], 0.367; in assay [5], 0.642; in assay [6], 0.565. The composite z-score was 0.708 in the assay on Lefty1; -0.0651 in assay [8]; -0.103 in assay [10]; 0.108 in [15]; -0.0474 in [16]; 0.25 in the assay with Torsin-1A (Homo sapiens) [17]. Further, the composite z-score with Torsin-1A (Homo sapiens) [18] was -0.0342; in assay [19], 0.469. The z-score in [7] was -0.732; in [9], -1.47 (inactive); in assay [11], -7.43 (inactive); in assay [12], 1.16 (inactive); in [13], 0.699 (inactive); in [14] it was 4.29 (inactive).

Consider `COC(=O)[C@@H]1CC[C@H](C)[C@@H](c2ccc(C)cc2)N1C(=O)c1ccc(C=NOC[C@@H](O)COCc2ccco2)cc1`, for which the composite z-score in assay [1] was 0.373; in [2], -1.79; in assay [3], -0.574; in assay [4], -1.68; in assay [5], -0.526; in assay [6], -1.18. For the same molecule, the composite z-score in the assay with Lefty1 was -1.09; in assay [8], -0.893; in assay [10] it was -0.523; in assay [15], -1.24; in assay [16], -0.341; in the assay with Torsin-1A (Homo sapiens) [17], -1.72. Also, the composite z-score was -2.05 in the assay with Torsin-1A (Homo sapiens) [18] and -0.334 in assay [19]. The z-score in assay [7] is -0.245; in assay [9], 0.193 (inactive); in assay [11], -1.83 (inactive); in [12] it was 1.18 (inactive); in assay [13], 5.89 (inactive); in [14], -0.309 (inactive).

Turning to `CC(=O)O[C@H]1C2=C(C(=O)[C@@H]3O[C@@H]31)[C@H]1C(C)O[C@@H]2[C@@]23C(=O)[C@@H]4O[C@@H]4[C@@H](O)C2=CO[C@H](C)[C@@H]13` (stereo not given in full), the composite z-score is 0.0831 in [1]; 0.154 in [2]; -0.0962 in assay [3]; -0.735 in assay [4]; -0.419 in [5]; 0.877 in assay [6]. The composite z-score in the assay with Lefty1 was 0.0364; in [8] it was -0.933; in assay [10], 0.129; in assay [15], -0.503; in assay [16], -0.214; with Torsin-1A (Homo sapiens) [17], 0.0116. For the same molecule, the composite z-score in the assay with Torsin-1A (Homo sapiens) [18] stood at 0.0652; in assay [19], 0.283. For the same molecule, the z-score in [7] was -1.12; in [9], 0.327 (inactive); in [11] it was -1.6 (inactive); in assay [12], 0.968 (inactive); in assay [13], 0.108 (inactive); in assay [14] it was 4.27 (inactive).

For `CO[C@@H]1COC(=O)CC=C[C@@H](C)COC(=O)[C@H](COCc2ccccc2)NC(=O)CC=C[C@H]1C`, the composite z-score was -0.105 in [1]; -1.04 in [2]; -0.765 in assay [3]; -1.55 in assay [4]; 1.24 in assay [5]; 1.73 in [6]. Further, the composite z-score in the assay on Lefty1 was 1.57; in assay [8], -0.672; in assay [10] it was -0.146; in assay [15] it was -0.214; in assay [16] it was -0.128; with Torsin-1A (Homo sapiens) [17], 2.33. Besides, the composite z-score with Torsin-1A (Homo sapiens) [18] is 2.51; in assay [19], 1.77. The z-score in assay [7] is -0.378; in assay [9], -0.336 (inactive); in [11], 0.185 (inactive); in assay [12], 0.324 (inactive); in assay [13] it was 0.605 (inactive); in assay [14] it was -0.201 (inactive).

As to `C[C@@H]1C=CCC(=O)OC[C@H](C)C(=O)N[C@@H](C)C(=O)OC1`, the composite z-score is -0.181 in [1]; -0.479 in assay [2]; 1.32 in assay [3]; -0.096 in [4]; 0.302 in assay [5]; 1.09 in assay [6]. Also, the composite z-score with Lefty1 was 0.921; in [8] it was -0.323; in assay [10], 0.268; in assay [15] it was 0.34; in assay [16], -0.0044; in the assay with Torsin-1A (Homo sapiens) [17] it was 1.51. The composite z-score with Torsin-1A (Homo sapiens) [18] came to 0.527; in assay [19], 1.3. In addition, the z-score in [7] was -0.944; in [9], 1.04 (inactive); in assay [11] it was -0.568 (inactive); in [12], -0.298 (inactive); in [13], -0.887 (inactive); in assay [14], -0.24 (inactive).
